# Data: PubChem BioAssay
# For part of these data: Measured potencies and affinities stand elsewhere. Active and inactive are the calls of the source.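 How the source made its calls, unless noted: active means primary screen activator hit with a dose response curve and TRPC4 channel activation at any tested dose; inactive means no activation, no dose response, or not a primary hit.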
# How the values were obtained:
# [1] = system: TRPC4 beta (transient receptor potential cation channel C4), mouse; experiment: activators of mouse TRPC4 channel, confirmation, cell-based, Fluo4 calcium, HEK293 TRPC4beta/mu-opioid, duplicates, 10 µM (AID 2426;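 active means fluorescence ratio normalized to control raised more than 50% in primary screen plus both repeat runs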); conditions: Fluo4 calcium fluorescence, at 10 µM; hits give high values
# [2] = system: transient receptor potential cation channel C4 beta (TRPC4), mouse; experiment: activators of mouse TRPC4 channel, confirmation, cell-based, second round, Fluo4, HEK293 TRPC4beta/mu-opioid, 1 µM (AID 2461;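 active means primary screen active and over 50% activation in each of two duplicate runs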); conditions: Fluo4 calcium fluorescence, at 1 µM; hits give high values
# [3] = system: TRPC4 (transient receptor potential cation channel C4 beta), mouse; experiment: positive allosteric modulators of mouse TRPC4, confirmation, cell-based, second round, Fluo-4, HEK293 TRPC4beta/mu-opioid, 1 µM (AID 2554;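 active means primary screen hit whose fluorescence ratio, in both repeats, exceeds the weak agonist control mean by 3 SD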); conditions: DAMGO EC20, Fluo-4 calcium flux, at 1 µM; hits give high values
# [4] = system: TRPC4 beta (transient receptor potential cation channel C4), mouse; experiment: positive allosteric modulators of mouse TRPC4, confirmation, cell-based, Fluo-4, HEK293 TRPC4beta/mu-opioid (AID 2555;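 active means primary screen hit whose calcium fluorescence ratio, in both repeats, exceeds the weak agonist control mean by 3 SD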); conditions: DAMGO EC20, Fluo-4 calcium flux, at 10 µM; hits give high values
# [5] = biological target: Short transient receptor potential channel 4 (Mus musculus) (UniProt Q9QUQ5); experiment: inhibitors of mouse TRPC4 channel, confirmation, cell-based, Fluo4, HEK293 TRPC4beta/mu-opioid (AID 2636;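 active means calcium signal cut by more than 3 SD below the full-agonist control yet still positive, in both repeats and the earlier primary screen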); conditions: DAMGO, Fluo4 calcium flux, at 10 µM; hits give high values
# Short transient receptor potential channel 4 (Mus musculus), sequence (Q9QUQ5 whole entry, looked up): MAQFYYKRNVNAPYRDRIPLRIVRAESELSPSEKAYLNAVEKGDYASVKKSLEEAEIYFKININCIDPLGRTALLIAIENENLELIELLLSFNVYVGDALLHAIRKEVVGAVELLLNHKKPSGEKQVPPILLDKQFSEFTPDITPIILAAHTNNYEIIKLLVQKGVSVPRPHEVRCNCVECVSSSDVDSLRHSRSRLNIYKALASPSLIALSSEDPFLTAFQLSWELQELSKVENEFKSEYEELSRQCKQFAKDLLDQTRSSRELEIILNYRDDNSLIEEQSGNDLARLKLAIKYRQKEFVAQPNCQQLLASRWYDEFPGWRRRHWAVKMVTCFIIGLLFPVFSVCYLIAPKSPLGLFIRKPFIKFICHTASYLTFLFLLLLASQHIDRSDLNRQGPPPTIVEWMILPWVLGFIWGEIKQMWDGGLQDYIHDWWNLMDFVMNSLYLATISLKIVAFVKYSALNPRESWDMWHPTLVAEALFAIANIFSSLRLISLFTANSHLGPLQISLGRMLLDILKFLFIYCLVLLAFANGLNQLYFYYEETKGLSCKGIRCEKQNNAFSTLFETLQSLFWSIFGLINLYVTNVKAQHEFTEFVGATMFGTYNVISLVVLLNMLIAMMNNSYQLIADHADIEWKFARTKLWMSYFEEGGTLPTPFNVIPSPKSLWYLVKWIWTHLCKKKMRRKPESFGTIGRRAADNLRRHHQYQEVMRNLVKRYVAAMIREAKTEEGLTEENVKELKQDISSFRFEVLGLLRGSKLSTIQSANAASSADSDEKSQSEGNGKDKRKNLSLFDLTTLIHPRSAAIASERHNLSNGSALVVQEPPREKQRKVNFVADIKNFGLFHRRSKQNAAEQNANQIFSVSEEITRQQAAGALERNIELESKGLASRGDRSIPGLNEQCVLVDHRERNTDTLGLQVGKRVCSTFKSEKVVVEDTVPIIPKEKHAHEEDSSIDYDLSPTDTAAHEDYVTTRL
# [6] = biological target: Short transient receptor potential channel 4 (Mus musculus) (UniProt Q9QUQ5); experiment: inhibitors of mouse TRPC4 channel, confirmation, cell-based, second round, Fluo4, HEK293 TRPC4beta/mu-opioid, 1 µM (AID 2637;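 active means calcium signal ratio cut to more than 3 SD under the fully stimulated control mean yet still positive, in both repeats and the primary screen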); conditions: Fluo4 calcium flux, DAMGO, at 1 µM; hits give high values
# [7] = biological target: Short transient receptor potential channel 4 (Mus musculus) (UniProt Q9QUQ5); experiment: mouse TRPC4 channel activators, dose response, cell-based, HEK293 TRPC4/mu-opioid, Fluo-4 calcium (AID 434937)
# [8] = biological target: Short transient receptor potential channel 4 (Mus musculus) (UniProt Q9QUQ5); experiment: TRPC4 positive allosteric modulators, dose response, cell-based, HEK293 TRPC4/mu-opioid, Fluo-4 calcium, EC20 DAMGO (AID 434941;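 active means earlier screen potentiator hit that boosts the TRPC4 ion channel at some dose, with a dose response; inactive means no potentiation, no dose response, or not a prior hit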;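 further: calcium entry triggered by an EC20 dose of DAMGO at the co-expressed mu-opioid receptor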)
# [9] = biological target: Short transient receptor potential channel 4 (Mus musculus) (UniProt Q9QUQ5); experiment: mouse TRPC4 channel inhibitors, dose response, cell-based, HEK293 TRPC4/mu-opioid, Fluo-4 calcium (AID 434942;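 active means primary screen inhibitor hit that blocks the TRPC4 channel at some tested dose, yielding a dose curve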)
# [10] = biological target: Short transient receptor potential channel 6 (Mus musculus) (UniProt Q61143); experiment: inhibition of mouse TRPC6 channel, confirmation, selectivity assay for TRPC4 inhibitor project, cell-based, HEK293, membrane potential dye, duplicate (AID 434948;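 active means active in primary screen and both duplicates, each dropping signal beyond three positive-control SD with fluorescence still positive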); conditions: HEK293 TRPC6, membrane potential dye fluorescence, at 10 µM, stimulated with maximal-effect acetylcholine; hits give high values
# Short transient receptor potential channel 6 (Mus musculus), sequence (Q61143 whole entry, looked up): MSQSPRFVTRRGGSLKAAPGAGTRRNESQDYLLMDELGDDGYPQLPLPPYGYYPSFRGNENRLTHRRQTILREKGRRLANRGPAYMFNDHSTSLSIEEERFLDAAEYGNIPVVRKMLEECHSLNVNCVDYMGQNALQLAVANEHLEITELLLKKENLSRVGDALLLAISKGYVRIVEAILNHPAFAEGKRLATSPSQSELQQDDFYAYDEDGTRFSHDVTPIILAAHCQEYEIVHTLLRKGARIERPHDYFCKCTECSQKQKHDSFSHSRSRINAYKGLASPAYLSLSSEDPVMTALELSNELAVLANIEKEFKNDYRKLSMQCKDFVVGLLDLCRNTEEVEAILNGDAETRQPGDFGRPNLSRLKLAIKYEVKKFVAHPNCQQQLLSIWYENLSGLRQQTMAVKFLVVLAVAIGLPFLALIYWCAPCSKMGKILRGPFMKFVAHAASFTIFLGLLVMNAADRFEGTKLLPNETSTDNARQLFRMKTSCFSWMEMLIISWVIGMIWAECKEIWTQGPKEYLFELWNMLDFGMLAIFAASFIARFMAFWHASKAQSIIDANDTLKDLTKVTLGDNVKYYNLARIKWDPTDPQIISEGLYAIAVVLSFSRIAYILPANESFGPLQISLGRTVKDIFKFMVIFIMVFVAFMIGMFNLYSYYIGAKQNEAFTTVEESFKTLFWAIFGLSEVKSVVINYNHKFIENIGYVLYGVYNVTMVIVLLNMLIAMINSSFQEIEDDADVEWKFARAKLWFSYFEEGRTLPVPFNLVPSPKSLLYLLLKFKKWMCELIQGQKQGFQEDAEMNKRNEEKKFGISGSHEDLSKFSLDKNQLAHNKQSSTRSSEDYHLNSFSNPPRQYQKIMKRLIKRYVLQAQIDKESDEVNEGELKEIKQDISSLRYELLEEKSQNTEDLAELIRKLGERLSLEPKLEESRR
# [11] = biological target: Short transient receptor potential channel 6 (Mus musculus) (UniProt Q61143); experiment: activation of mouse TRPC6 channel, confirmation, selectivity assay for TRPC4 activator project, cell-based, HEK293, membrane potential dye, duplicate (AID 434950;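 active means membrane potential signal rise above negative control mean plus 3 SD in both duplicates, also active in the earlier TRPC4 screen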); conditions: HEK293 TRPC6, membrane potential fluorescence, at 10 µM; hits give high values
# [12] = biological target: Short transient receptor potential channel 6 (Mus musculus) (UniProt Q61143); experiment: TRPC6 potentiation by TRPC4 potentiator hits, confirmation, selectivity assay for TRPC4 potentiator project, HEK293 cells, membrane potential dye, duplicate (AID 434952;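 active means compound raising the membrane signal above positive-control mean plus 3 SD in both repeats, and a primary screen hit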); conditions: HEK293 TRPC6, membrane potential dye fluorescence, at 10 µM, maximal acetylcholine added after compound; hits give high values
# [13] = biological target: Short transient receptor potential channel 4 (Mus musculus) (UniProt Q9QUQ5); experiment: calcium flux activators in TRPC4/5HT1a cells, counter-screen for TRPC4 activator project, cell-based, second counter screen, HEK293 TRPC4/5HT1a, Fluo-4 (AID 434977;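 active means calcium signal rise above buffer-control mean plus 5 SD in both duplicates, and also a hit in the primary screen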); conditions: Fluo-4 calcium flux, at 10 µM; hits give high values
# [14] = calcium flux inhibitors in TRPC4/5HT1a cells, confirmation, counter-screen for TRPC4 inhibitor project, cell-based, second counter screen, HEK293 TRPC4/5HT1a, Fluo-4 (AID 434978;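 active means primary screen active whose calcium signal fell more than 3 SD beyond the full-serotonin control mean in both duplicate plates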;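 further: serotonin given first at submaximal then at maximal dose after compound preincubation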); conditions: Fluo-4 calcium flux, at 10 µM, serotonin added to trigger calcium flux; hits give high values
# [15] = system: TRPC4 (mouse), co-expressed with 5HT1a in HEK293; experiment: calcium flux potentiators in TRPC4/5HT1a cells, confirmation, counter-screen for TRPC4 potentiator project, cell-based, second counter screen, HEK293 TRPC4/5HT1a, Fluo-4 (AID 434979;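 active means signal rise over 3 SD above mean of control wells given weak agonist, in both repeats and first screen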); conditions: Fluo-4 calcium flux, at 10 µM, serotonin added at its EC20 dose; hits give high values
# [16] = calcium flux activation in mu-opioid HEK293 cells, confirmation, counter-screen for TRPC4 activator project, cell-based, HEK293 mu-opioid receptor line (AID 449723;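 active means hit in primary screen, with calcium signal over 5 SD above buffer well mean in both duplicates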;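 further: counter screen cells carry the mu-opioid receptor alone and lack TRPC4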); conditions: Fluo-4 calcium fluorescence, at 10 µM; hits give high values
# [17] = calcium flux enhancement in mu-opioid HEK293 cells, confirmation, counter-screen for TRPC4 allosteric potentiator project, cell-based, HEK293 mu-opioid receptor line (AID 449724;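 active means calcium signal rise more than 3 SD above the low-dose agonist control mean, in both duplicate plates and the primary screen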); conditions: Fluo-4 calcium flux, at 10 µM, compound added before EC20 DAMGO stimulus; hits give high values
smiles,measurement,setting,value
Cn1c(=O)c2c(nc(CN3CCc4ccccc4C3)n2Cc2ccc(F)cc2)n(C)c1=O,outcome,[1],inactive
same,outcome,[2],inactive
same,outcome,[3],inactive
same,outcome,[4],inactive
same,outcome,[5],inactive
same,outcome,[6],inactive
same,outcome,[7],inactive
same,outcome,[8],inactive
same,outcome,[9],inactive
same,outcome,[10],inactive
same,outcome,[11],inactive
same,outcome,[12],inactive
same,outcome,[13],inactive
same,outcome,[14],inactive
same,potentiation,[15],59.5% (active)
same,outcome,[16],inactive
same,outcome,[17],inactive
Cc1sc2ncnc(SCC(=O)N(C)C3CCS(=O)(=O)C3)c2c1C (stereo not given),outcome,[1],inactive
same,outcome,[2],inactive
same,outcome,[3],inactive
same,potentiation,[4],24% (active)
same,outcome,[5],inactive
same,outcome,[6],inactive
same,outcome,[7],inactive
same,outcome,[8],inactive
same,outcome,[9],inactive
same,outcome,[10],inactive
same,outcome,[11],inactive
same,outcome,[12],inactive
same,outcome,[13],inactive
same,outcome,[14],inactive
same,potentiation,[15],13.2% (active)
same,outcome,[16],inactive
same,outcome,[17],inactive
COc1cc(=O)n2c(-c3ccccc3)csc2n1,outcome,[1],inactive
same,outcome,[2],inactive
same,outcome,[3],inactive
same,outcome,[4],inactive
same,inhibition,[5],39% (active)
same,outcome,[6],inactive
same,outcome,[7],inactive
same,outcome,[8],inactive
same,outcome,[9],inactive
same,outcome,[10],inactive
same,outcome,[11],inactive
same,outcome,[12],inactive
same,outcome,[13],inactive
same,outcome,[14],inactive
same,outcome,[15],inactive
same,outcome,[16],inactive
same,outcome,[17],inactive
CC(C)CN(C(=O)C1CC1)c1c(N)n(Cc2ccccc2)c(=O)[nH]c1=O,outcome,[1],inactive
same,outcome,[2],inactive
same,outcome,[3],inactive
same,outcome,[4],inactive
same,outcome,[5],inactive
same,outcome,[6],inactive
same,outcome,[7],inactive
same,outcome,[8],inactive
same,outcome,[9],inactive
same,outcome,[10],inactive
same,outcome,[11],inactive
same,outcome,[12],inactive
same,outcome,[13],inactive
same,outcome,[14],inactive
same,outcome,[15],inactive
same,outcome,[16],inactive
same,outcome,[17],inactive
COc1ccc(C(=O)NNC(=O)CN2CCC(n3nnc4cc(C)ccc43)CC2)cc1,outcome,[1],inactive
same,outcome,[2],inactive
same,potentiation,[3],15% (active)
same,potentiation,[4],28% (active)
same,outcome,[5],inactive
same,outcome,[6],inactive
same,outcome,[7],inactive
same,outcome,[8],inactive
same,outcome,[9],inactive
same,outcome,[10],inactive
same,outcome,[11],inactive
same,outcome,[12],inactive
same,outcome,[13],inactive
same,outcome,[14],inactive
same,outcome,[15],inactive
same,outcome,[16],inactive
same,outcome,[17],inactive
O=[N+]([O-])c1cc(Cl)cc(/C=N/NC(=S)Nc2ccc(S(=O)(=O)N3CCOCC3)cc2)c1O,outcome,[1],inactive
same,outcome,[2],inactive
same,outcome,[3],inactive
same,potentiation,[4],15% (active)
same,outcome,[5],inactive
same,outcome,[6],inactive
same,outcome,[7],inactive
same,outcome,[8],inactive
same,outcome,[9],inactive
same,outcome,[10],inactive
same,outcome,[11],inactive
same,outcome,[12],inactive
same,outcome,[13],inactive
same,outcome,[14],inactive
same,potentiation,[15],10.1% (active)
same,outcome,[16],inactive
same,outcome,[17],inactive
COC(=O)c1ccccc1NC(=O)c1cnn2cccnc12,outcome,[1],inactive
same,outcome,[2],inactive
same,outcome,[3],inactive
same,potentiation,[4],16% (active)
same,outcome,[5],inactive
same,outcome,[6],inactive
same,outcome,[7],inactive
same,outcome,[8],inactive
same,outcome,[9],inactive
same,outcome,[10],inactive
same,outcome,[11],inactive
same,outcome,[12],inactive
same,outcome,[13],inactive
same,outcome,[14],inactive
same,potentiation,[15],40.2% (active)
same,outcome,[16],inactive
same,outcome,[17],inactive
COc1ccc2sc(N(CCCN(C)C)C(=O)c3ccc(S(=O)(=O)N4CCCc5ccccc54)cc3)nc2c1,outcome,[1],inactive
same,outcome,[2],inactive
same,outcome,[3],inactive
same,potentiation,[4],28% (active)
same,outcome,[5],inactive
same,outcome,[6],inactive
same,outcome,[7],inactive
same,outcome,[8],inactive
same,outcome,[9],inactive
same,outcome,[10],inactive
same,outcome,[11],inactive
same,outcome,[12],inactive
same,outcome,[13],inactive
same,outcome,[14],inactive
same,potentiation,[15],80% (active)
same,outcome,[16],inactive
same,outcome,[17],inactive
O=C(NN/C(=N/S(=O)(=O)c1ccc(Cl)cc1)c1ccccc1)c1cccc(Cl)c1,outcome,[1],inactive
same,outcome,[2],inactive
same,outcome,[3],inactive
same,outcome,[4],inactive
same,inhibition,[5],70% (active)
same,outcome,[6],inactive
same,outcome,[7],inactive
same,outcome,[8],inactive
same,outcome,[9],inactive
same,outcome,[10],inactive
same,outcome,[11],inactive
same,outcome,[12],inactive
same,outcome,[13],inactive
same,outcome,[14],inactive
same,outcome,[15],inactive
same,outcome,[16],inactive
same,outcome,[17],inactive
COc1cccc(OCc2cc(C(=O)N3CCN(C)C(c4ccccc4)C3)no2)c1 (stereo not given),outcome,[1],inactive
same,outcome,[2],inactive
same,outcome,[3],inactive
same,outcome,[4],inactive
same,outcome,[5],inactive
same,outcome,[6],inactive
same,outcome,[7],inactive
same,outcome,[8],inactive
same,outcome,[9],inactive
same,outcome,[10],inactive
same,outcome,[11],inactive
same,outcome,[12],inactive
same,outcome,[13],inactive
same,outcome,[14],inactive
same,potentiation,[15],16.7% (active)
same,outcome,[16],inactive
same,outcome,[17],inactive
CC(=O)c1ccc(OCC(O)CN2CCN(S(=O)(=O)c3c(C)cc(C)cc3C)CC2)cc1 (stereo not given),outcome,[1],inactive
same,outcome,[2],inactive
same,potentiation,[3],20% (active)
same,potentiation,[4],23% (active)
same,outcome,[5],inactive
same,outcome,[6],inactive
same,outcome,[7],inactive
same,outcome,[8],inactive
same,outcome,[9],inactive
same,outcome,[10],inactive
same,outcome,[11],inactive
same,outcome,[12],inactive
same,outcome,[13],inactive
same,outcome,[14],inactive
same,potentiation,[15],27.2% (active)
same,outcome,[16],inactive
same,outcome,[17],inactive
CCN1CCN(c2nc(N)c([N+](=O)[O-])c(Nc3ccc(C)c(C)c3)n2)CC1,outcome,[1],inactive
same,outcome,[2],inactive
same,outcome,[3],inactive
same,outcome,[4],inactive
same,outcome,[5],inactive
same,outcome,[6],inactive
same,outcome,[7],inactive
same,outcome,[8],inactive
same,outcome,[9],inactive
same,outcome,[10],inactive
same,outcome,[11],inactive
same,outcome,[12],inactive
same,outcome,[13],inactive
same,outcome,[14],inactive
same,potentiation,[15],10.5% (active)
same,outcome,[16],inactive
same,outcome,[17],inactive
Cc1ccc(Cn2c(=N)c(C(=O)NCC3CCCO3)cc3c(=O)n4ccccc4nc32)cc1 (stereo not given),outcome,[1],inactive
same,outcome,[2],inactive
same,outcome,[3],inactive
same,potentiation,[4],47% (active)
same,outcome,[5],inactive
same,outcome,[6],inactive
same,outcome,[7],inactive
same,outcome,[8],inactive
same,outcome,[9],inactive
same,outcome,[10],inactive
same,outcome,[11],inactive
same,outcome,[12],inactive
same,outcome,[13],inactive
same,outcome,[14],inactive
same,potentiation,[15],19.2% (active)
same,outcome,[16],inactive
same,outcome,[17],inactive
CC(C)c1ccccc1NC(=S)NN(Cc1ccccc1)c1ccccc1,outcome,[1],inactive
same,outcome,[2],inactive
same,outcome,[3],inactive
same,potentiation,[4],10% (active)
same,outcome,[5],inactive
same,outcome,[6],inactive
same,outcome,[7],inactive
same,outcome,[8],inactive
same,outcome,[9],inactive
same,outcome,[10],inactive
same,outcome,[11],inactive
same,outcome,[12],inactive
same,outcome,[13],inactive
same,outcome,[14],inactive
same,potentiation,[15],43.9% (active)
same,outcome,[16],inactive
same,outcome,[17],inactive
CC(C)Cn1c(O)c(N=NC(=O)c2cccc(S(=O)(=O)N3CCCCC3)c2)c2ccccc21,outcome,[1],inactive
same,outcome,[2],inactive
same,outcome,[3],inactive
same,potentiation,[4],15% (active)
same,outcome,[5],inactive
same,outcome,[6],inactive
same,outcome,[7],inactive
same,outcome,[8],inactive
same,outcome,[9],inactive
same,outcome,[10],inactive
same,outcome,[11],inactive
same,outcome,[12],inactive
same,outcome,[13],inactive
same,outcome,[14],inactive
same,outcome,[15],inactive
same,outcome,[16],inactive
same,outcome,[17],inactive
